Reference: PubChem BioAssay (EPA / NIEHS)
Where “and” joins values, the source holds several entries; their conditions need not be identical. Identical values can stand only once. Inconclusive results are not listed. The source holds several records for some structures; these can differ, active in one and inactive in another. Calls of active or inactive are those of the source. Rule for the calls, unless noted: active = hit-call score of the fitted dose curve at least 0.9, where 1 is the maximum; inactive = score below 0.9.

Columns and labels:
[1] = CCTE_Mundy_HCI_Cortical_NOG_BPCount: CCTE's Neurite Outgrowth Assay in rat cortical cells for Branch Point Count, Mundy Lab (AID 2284237);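 for AC50: branch points counted about two days after chemical exposure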
Outline: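 Measured 50.33 h after dosing, this morphology endpoint uses rat primary cortical cultures labelled for betaIII-tubulin. Branch points are quantified by high-content imaging, with DMSO as negative control and baseline.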

[2] = TAMU_HCS_1.5hr_SingleDonor1434_Cytotoxicity: Cytotoxicity Assessment using High-content Screening (HCS) Fluorescent Imaging for the Texas A&M University (TAMU) 1.5-hr Human Induced Pluripotent Stem Cell (iPSC)-derived Cardiotoxicity Assay (AID 2284234; active = hit-call score of the fitted dose curve at least 0.9, where 1 is the maximum)
Outline: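 Human iPSC-derived cardiomyocytes dosed at 0.2, 1, 10, 100 uM final (0.5% DMSO) for 90 min at 37 C. Hoechst 33342-stained nuclei counted by 10x high-content imaging; POD is EC10, a 10% drop in total cell count versus DMSO.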

[3] = TAMU_PeakParms_SingleDonor1434_QT: Texas A&M University (TAMU) 1.5-hr Human Induced Pluripotent Stem Cell (iPSC)-derived Cardiomyocytes Calcium (Ca+2) Flux Assay for Cardiotoxicity: QT (decay-rise ratio) (AID 2284235; active = hit-call score of the fitted dose curve at least 0.9, where 1 is the maximum)
Description: TAMU_PeakParms is a cell-based, multiplexed-readout assay that uses iPSC-derived cardiomyocytes with measurements taken at 1.5 hours after chemical dosing in a microplate: 384-well plate.TAMU_PeakParms_SingleDonor1434_QT is a phenotype derived from the decay.rise.ratio.avg parameter and uses an EC05 as its POD (5% increase in decay/rise ratio, compared to controls). Decay.Rise.Ratio.Average measures as the average ratio between the rise time and the decay time of the calcium flux, using Fluorescence intensity as a functional reporter from Calcium (Ca+2) flux assay technology. Before modeling, data is preprocessed to remove data points where there is a cessation of beating (where peak.freq.avg equals 0) and data points after they develop of a severe notch phenotype in order to avoid capturing non monotonic effects related to an advanced pathology.Data from the assay component TAMU_PeakParms_SingleDonor1434_QT was analyzed into 1 assay endpoints. This assay endpoint, TAMU_PeakParms_SingleDonor1434_QT_Prolongation, was analyzed in the positive analysis fitting direction relative to DMSO as the negative control and baseline of activity. Using a type of functional reporter, gain-of-signal activity can be used to understand changes in the cardiac function. […]

[4] = CCTE_Mundy_HCI_Cortical_NOG_NeuronCount: CCTE's Neurite Outgrowth Assay in rat cortical cells for Neuron Count, Mundy Lab (AID 2284236; active = hit-call score of the fitted dose curve at least 0.9, where 1 is the maximum;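 note: neurons counted by imaging betaIII-tubulin and Hoechst stained cortical cells; cells exposed to compound for about 48 hours before fixation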)
Outline: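 Read-out: neuron number by high-content imaging of betaIII-tubulin (Alexa Fluor-488) and Hoechst-labelled rat primary cortical cells.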

[5] = UKN2_HCS_IMR90_cell_viability: Viability Assessment in the University of Konstanz (UKN) Leist Lab Neural Crest Cell Migration Assay in human induced IMR90 Pluripotent Stem Cells (UKN2) (AID 2284233);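 note: viability of neural crest cells differentiated from IMR90 iPSC measured by calcein-AM fluorescence imaging; cells exposed to compound for 24 h after a 24 h migration phase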
Outline: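 iPSC-derived (IMR90) neural crest cells seeded around silicone stoppers on PLO/laminin/fibronectin; after 24 h migration in N2-S with EGF/FGF, chemical added for 24 h. Calcein-AM/Hoechst stained 30 min, high-content imaged; bidirectional fit versus DMSO.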

[6] = UKN4_HCS_LUHMES_cell_viability: Viability Assessment in the University of Konstanz (UKN) Leist Lab Neurite Outgrowth Assay in human LUHMES cells (UKN4) (AID 2284232)
Outline: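 LUHMES precursors differentiated 2 days, replated at 30000 cells/well without cAMP/GDNF, then compound-treated 24 h. Viability from Hoechst H-33342 and calcein-AM live staining (30 min) by high-content fluorescence imaging; bidirectional fit versus DMSO.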

[7] = read-out: Interleukin 17A (IL17A), IL17A (gene 3605); experiment: BSK_BT_xIL17A: BioMAP Diversity Plus: BT Assay for Interleukin 17A (IL17A) Biomarker Activity (AID 2284229); conditions: primary human B cells with PBMC
Description: BSK_BT is a cell-based, multiplexed-readout assay that uses B cell and peripheral blood mononuclear cells, a human vascular primary cell co-culture, with measurements taken at 24 hours after chemical dosing in a microplate: 96-well plate.BSK_BT_xIL17A is an assay component measured in the BSK_BT assay. It measures secreted IL-17A related to regulation of gene expression using LumineX xMAP technology.Data from the assay component BSK_BT_xIL17A was analyzed at the endpoint, BSK_BT_xIL17A, in the positive analysis fitting direction relative to DMSO as the negative control and baseline of activity. Using a type of cytokine quantitation reporter, gain or loss-of-signal activity can be used to understand protein changes. […]
The levels of cell surface (or secreted, indicated by the prefix "s") biomarker endpoints were measured by ELISA. Overt cytotoxicity to cells in confluent adherent cultures (all systems other than the BT system) was assessed by measuring total protein levels using sulforhodamine B (SRB) staining in parallel cultures at the time of biomarker measurements, indicated as SRB endpoints. For proliferation assays for adherent cell types, individual cell types are cultured at sub-confluence and relative cell numbers quantified by SRB staining at time points optimized for each system (48 h: 3C and CASM3C systems; 72 h: BT and HDF3CGF systems; 96 h: SAg system). […]

[8] = read-out: Tumor necrosis factor (Homo sapiens) (UniProt P01375); experiment: BSK_BT_xTNFa: BioMAP Diversity Plus: BT Assay for Tumor necrosis factor alpha (TNF-alpha) Biomarker Activity (AID 2284230); conditions: primary human B cells with PBMC
Outline: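 Read-out: Luminex xMAP quantitation of secreted TNF-alpha from a B cell/PBMC co-culture 24 h after compound addition. Signal analysed relative to DMSO vehicle, positive fitting direction.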

[9] = read-out: Vascular cell adhesion molecule 1 (VCAM1), VCAM1 (gene 7412); experiment: BSK_MyoF_VCAM1: BioMAP Diversity Plus: MyoF Assay for Vascular cell adhesion molecule 1 (VCAM1) Biomarker Activity (AID 2284231); conditions: primary human lung fibroblasts
Outline: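 Primary human lung fibroblasts were dosed with test chemical for 24 h, then cell-surface VCAM-1 was measured by ELISA. Activity was fitted in the positive direction against DMSO as negative control and baseline.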

[10] = read-out: Collagen I, COL1A1 (gene 1277); experiment: BSK_MyoF_CollagenI: BioMAP Diversity Plus: MyoF Assay for Collagen I Biomarker Activity (AID 2284238); conditions: primary human lung fibroblasts
Outline: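 Human lung fibroblasts were exposed to test chemical for 24 h, then Collagen I was quantified by ELISA. Activity was fitted in the increasing direction against DMSO as the negative control and baseline.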

Chain of Tumor necrosis factor (Homo sapiens) (P01375 whole entry, looked up): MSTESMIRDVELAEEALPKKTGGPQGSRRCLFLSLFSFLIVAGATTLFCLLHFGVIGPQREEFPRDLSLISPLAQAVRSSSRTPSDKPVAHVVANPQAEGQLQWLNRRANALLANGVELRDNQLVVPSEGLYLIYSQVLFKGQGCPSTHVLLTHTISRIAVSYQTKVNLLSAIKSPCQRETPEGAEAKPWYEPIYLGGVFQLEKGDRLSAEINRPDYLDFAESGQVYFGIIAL

With CCOP(=S)(OCC)SCCSCC as the molecule, how does the outcome [1] read?
Its outcome is “inactive”.

With COP(=O)(OC)C(O)C(Cl)(Cl)Cl (configuration not stated) as the molecule, how does the outcome [1] read?
Its outcome is “inactive”.

Which AC50 [2] does the source give for C=C(C)[C@H]1Cc2c(ccc3c2O[C@@H]2COc4cc(OC)c(OC)cc4[C@@H]2C3=O)O1 here?
The AC50 was 10 nM (active).

And the outcome [3]?
Its outcome is “inactive”.

And the AC50 [4]?
The AC50 was 0.135 µM (active).

What about the AC50 [1] of the same molecule?
Its AC50 is 17.5 nM (active).

Which results are given for CCOP(=S)(OCC)OC(Cl)C(Cl)(Cl)Cl (configuration not stated)?
outcome [5]: inactive; AC50 [4]: 50 µM (active) and 21.7 µM (active); AC50 [1]: 50 µM (active) and 28.7 µM (active)

Which outcome [5] does the source give for CCCCSP(=O)(SCCCC)SCCCC here?
The outcome was “inactive”.

What about the AC50 [4] of the same molecule?
Its AC50 is 86.4 µM (active) and 68.4 µM (active).

And the AC50 [1]?
Its AC50 is 84.4 µM (active) and 76 µM (active).

For CCOP(=S)(OCC)Oc1ccc2c(C)c(Cl)c(=O)oc2c1, which outcome [4] is on record?
Its outcome is “inactive”.

And the AC50 [1]?
The AC50 was 86400 nM (active).

For CN1COCN(Cc2cnc(Cl)s2)C1=N[N+](=O)[O-], which outcome [1] is on record?
Its outcome is “inactive”.

Which results are given for CC1=NNC(=O)N(/N=C/c2cccnc2)C1?
outcome [4]: inactive; outcome [1]: inactive

For CCOP(=S)(Oc1cnc(C(C)(C)C)nc1)OC(C)C (configuration not stated), which outcome [5] is on record?
The outcome was “inactive”.

And the AC50 [4]?
The AC50 was 28 µM (active).

What about the outcome [4] of the same molecule?
Its outcome is “inactive”.

What about the AC50 [1] of the same molecule?
Its AC50 is 22800 nM (active).

And the outcome [1]?
Its outcome is “inactive”.

For CCOC(=O)CC(SP(=O)(OC)OC)C(=O)OCC (configuration not stated), which outcome [6] is on record?
The outcome was “inactive”.

And the outcome [5]?
Its outcome is “inactive”.

And the outcome [1]?
Its outcome is “inactive”.

What does the source list for CON=C(C(=O)OC)c1ccccc1CON=C(C)c1cccc(C(F)(F)F)c1?
AC50 [5]: 50 µM (active); AC50 [4]: 1.78 µM (active); AC50 [1]: 929 nM (active)

What does the source list for COP(=O)(OC)OC(Br)C(Cl)(Cl)Br (configuration not stated)?
AC50 [5]: 21.6 µM (active); AC50 [4]: 30.2 µM (active) and 29.5 µM (active); AC50 [1]: 30.4 µM (active) and 22.1 µM (active)

Which outcome [1] does the source give for C[N+]1(C)CCCCC1 here?
The outcome was “inactive”.

For CC[C@H](C)[C@H]1O[C@]2(C=C[C@@H]1C)C[C@@H]1C[C@@H](C/C=C(\C)[C@@H](O[C@H]3C[C@H](OC)[C@@H](O[C@H]4C[C@H](OC)[C@@H](NC)[C@H](C)O4)[C@H](C)O3)[C@@H](C)/C=C/C=C3\CO[C@@H]4[C@H](O)C(C)=C[C@@H](C(=O)O1)[C@]34O)O2, which AC50 [6] is on record?
Its AC50 is 1760 nM (active).

And the AC50 [5]?
The AC50 was 3.1 µM (active) and 3.81 µM (active).

And the AC50 [4]?
Its AC50 is 1.23 µM (active) and 1.7 µM (active).

What about the AC50 [1] of the same molecule?
The AC50 was 883 nM (active) and 1.53 µM (active).

Which AC50 [7] does the source give for O=[N+]([O-])c1cc(C(F)(F)F)c(Cl)c([N+](=O)[O-])c1Nc1ncc(C(F)(F)F)cc1Cl here?
The AC50 was 730 nM (active).

And the AC50 [8]?
Its AC50 is 3970 nM (active).

What about the AC50 [9] of the same molecule?
The AC50 was 2530 nM (active).

What about the AC50 [5] of the same molecule?
The AC50 was 1.48 µM (active).

And the AC50 [4]?
The AC50 was 1.94 µM (active).

What about the AC50 [1] of the same molecule?
Its AC50 is 740 nM (active).

What about the AC50 [10] of the same molecule?
The AC50 was 2520 nM (active).

With S=C1NCCN1 as the molecule, how does the outcome [1] read?
Its outcome is “inactive”.

For CCOP(=S)(OCC)Oc1cc(C)nc(C(C)C)n1, which AC50 [1] is on record?
Its AC50 is 110 nM (active).

With CCOP(=O)(SC(C)CC)N1CCSC1=O (configuration not stated) as the molecule, how does the outcome [1] read?
The outcome was “inactive”.

Which outcome [4] does the source give for CSC1=N[C@@](C)(c2ccccc2)C(=O)N1Nc1ccccc1 here?
Its outcome is “inactive”.

And the outcome [1]?
The outcome was “inactive”.

What does the source list for CCOP(=O)(NC(C)C)Oc1ccc(SC)c(C)c1 (configuration not stated)?
outcome [5]: inactive; outcome [4]: inactive; outcome [1]: inactive

With COP(=O)(NC(C)=O)SC (configuration not stated) as the molecule, how does the outcome [1] read?
Its outcome is “inactive”.

With CC(C)N(C(=O)SCC(Cl)=C(Cl)Cl)C(C)C as the molecule, how does the AC50 [6] read?
The AC50 was 19300 nM (active).

And the outcome [4]?
The outcome was “inactive”.

And the outcome [1]?
Its outcome is “inactive”.

With CCCSP(=O)(OCC)SCCC as the molecule, how does the outcome [5] read?
The outcome was “inactive”.

And the outcome [4]?
The outcome was “inactive”.

What about the outcome [1] of the same molecule?
The outcome was “inactive”.

With CN(C)[C@@H]1C(=O)C(C(N)=O)=C(O)[C@@]2(O)C(=O)C3=C(O)c4c(O)cccc4[C@@](C)(O)[C@H]3[C@H](O)[C@@H]12 as the molecule, how does the outcome [7] read?
Its outcome is “inactive”.

And the outcome [8]?
Its outcome is “inactive”.

And the outcome [9]?
Its outcome is “inactive”.

What about the AC50 [5] of the same molecule?
Its AC50 is 90 µM (active).

And the AC50 [4]?
Its AC50 is 76.9 µM (active).

And the outcome [1]?
The outcome was “inactive”.

And the outcome [10]?
The outcome was “inactive”.

For CCCSP(=O)(OCC)Oc1ccc(Br)cc1Cl (configuration not stated), which outcome [4] is on record?
The outcome was “inactive”.

And the outcome [1]?
Its outcome is “inactive”.

What does the source list for CCOP(=O)(OCC)Oc1cc(C)nc(C(C)C)n1?
outcome [5]: inactive; outcome [4]: inactive; outcome [1]: inactive

For CCOP(=S)(OCC)Oc1ccc([N+](=O)[O-])cc1, which outcome [2] is on record?
Its outcome is “inactive”.

And the outcome [3]?
The outcome was “inactive”.

And the AC50 [1]?
The AC50 was 24700 nM (active).

Which results are given for CC(=NC#N)N(C)Cc1ccc(Cl)nc1?
outcome [6]: inactive; outcome [5]: inactive; outcome [4]: inactive; outcome [1]: inactive
